From PubChem BioAssay (EPA / NIEHS)
Calls of active or inactive are those of the source. The calls were made as follows: active = hit-call score of the fitted dose curve at least 0.9, where 1 is the maximum; inactive = score below 0.9.

Assay: ATG_Oct_MLP_CIS: Attagene CIS-FACTORIAL HepG2 Assay for human Octamer-Binding Transcription Factor (Oct) (AID 2282993)
Details: HepG2 Attagene cis-factorial Oct reporter, mRNA; actives raise or lower the signal
Protocol: ATG_CIS is a cell-based, multiplexed-readout assay that uses HepG2, a human liver cell line, with measurements taken at 24 hours after chemical dosing in a 24-well plate.ATG_Oct_MLP_CIS is one of 52 assay component(s) measured or calculated from the ATG_CIS assay. It is designed to make measurements of mRNA induction, a form of inducible reporter, as detected with fluorescence intensity signals by Reverse transcription polymerase chain reaction (RT-PCR) and Capillary electrophoresis technology.Data from the assay component ATG_Oct_MLP_CIS was analyzed into 1 assay endpoint. This assay endpoint, ATG_Oct_MLP_CIS, was analyzed with bidirectional fitting relative to DMSO as the negative control and baseline of activity. Using a type of inducible reporter, measures of mRNA for gain or loss-of-signal activity can be used to understand the reporter gene at the transcription factor-level as they relate to the gene POU2F1. Furthermore, this assay endpoint can be referred to as a primary readout, because this assay has produced multiple assay endpoints where this one serves a reporter gene function. To generalize the intended target to other relatable targets, this assay endpoint is annotated to the dna binding intended target family, where the subfamily is POU domain protein.
Human liver HepG2 cells are transiently transfected with multiple reporter transcription units (MRTUs) in 6-well plates using FuGene 6 reagent (Roche; 3 ml FuGene/1 mg DNA). The MRTU constructs are regulated by a cis-regulating element (promoter). […] A major difference between the CIS and TRANS system is that in CIS activities of endogenous TFs are measured, whereas the TRANS assay evaluates changes in activities of exogenous, chimeric NR-Gal4 proteins. […] At the end of 24 hour incubation, total RNA was isolated using TriZol reagent (Invitrogen). The isolated RNA is then reverse-transcribed using oligo(dT) primer and Mo-MLV reverse transcriptase (Invitrogen) with DNAse I (Ambion) treatment for 30 min. The one-tenth of the produced cDNA was amplified by PCR using Taq DNA polymerase (Invitrogen) and two reporter sequence-specific primers. The PCR products were fluorescently labeled by primer extension with 6-arboxyfluorescein (6-FAM) 5'-labeled reporter sequence-specific primer (2 min at 95 C, 20 s at 68 C and 10 min at 72 C) and these products were digested with 5U of HpaI (New England Biolabs) for 2h at 37 C. The fragments were purified using Qiaquick PCR columns (Qiagen), analyzed on an ABI 3130xL genetic analyzer (Applied Biosystems) with peak positions identified by using a set of X-rhodamine (ROX)-labeled MapMarker1000 molecular weight standards (BioVentures). The raw capillary electrophoresis data was processed using Attagraph software (Attagene).

SMILES	outcome	AC50
FC(F)(F)C(F)(F)C(F)(F)C(F)(F)C(F)(F)C(F)(F)CCI	inactive	–
COc1cc(-c2nc(NC(=O)c3cc4cc(C)cc(C)c4n3CC(=O)O)sc2CCC2CCCCC2)c(OC)cc1Cl	–	5.48 µM (active)
NS(=O)(=O)c1cc2c(cc1Cl)NCNS2(=O)=O	inactive	–
CC1=C(/C=C/C(C)=C/C=C/C(C)=C/CO)C(C)(C)CCC1	inactive	–
Oc1ccc2c(c1)OC[C@@H](N1CCC(O)(c3ccc(F)cc3)CC1)[C@H]2O	–	27.1 µM (active)
CCCCCCCCCCCCCO	inactive	–
CCCCCCCCCCCC(=O)OC	inactive	–
c1cc(-c2ccncc2)ccn1	inactive	–
Oc1ccc2ccccc2c1N=Nc1ccccc1	inactive	–
O=c1[nH]cc(F)c(=O)[nH]1	inactive	–
COc1ccc(S(=O)(=O)N2C(=O)[C@@](c3ccccc3OC)(N3C[C@H](O)C[C@H]3C(=O)N(C)C)c3cc(Cl)ccc32)c(OC)c1	–	38 µM (active)
Cc1cccc([N+](=O)[O-])c1C	inactive	–
Nc1ccc(S(=O)(=O)c2ccc(N)cc2)cc1	inactive	–
COC(=O)c1ccc(O)cc1	inactive	–
CCNc1cccc(C)c1	inactive	–
CCOC(=O)CCC(=O)OCC	inactive	–
CN[C@H]1CC[C@@H](c2ccc(Cl)c(Cl)c2)c2ccc(S(N)(=O)=O)cc21	inactive	–
CC(C)c1ccc(C(=O)N=C(N)N)cc1S(C)(=O)=O	inactive	–
COc1cc(/C=C/C(=O)CC(=O)/C=C/c2ccc(O)c(OC)c2)ccc1O	–	33.4 µM (active)
Cc1ccc(N(C)C)cc1	inactive	–

SMILES	outcome	AC50
COc1ccc(C)cc1N	inactive	–
Cc1nc(C)nc(N2C[C@@H](C)N(c3ccnc([C@@H](C)O)n3)[C@@H](C)C2)n1	inactive	–
CC(=O)C(C)=CC1C(C)=CCCC1(C)C (stereo not given)	inactive	–
NCCO	inactive	–
CC(=O)Oc1ccccc1C(=O)O	–	177 µM (active)
CC=Cc1ccc(O)c(OC)c1	inactive	–
Clc1cc(Cl)c(Cl)cc1Cl	inactive	–
COc1cc(S(=O)(=O)O)c(C)cc1N=Nc1c(O)ccc2cc(S(=O)(=O)O)ccc12	inactive	–
Nc1ccccc1N	–	29 µM (active)
CCCCc1ccc2c(n1)[C@@H](c1ccc(OC)cc1C[C@H](C)C(=O)O)[C@H](C(=O)O)[C@H]2c1ccc2c(c1)OCO2	inactive	–
COc1ccc2c(c1)c(CC(=O)O)c(C)n2C(=O)c1ccc(Cl)cc1	inactive	–
CC(CO)OC(C)CO (stereo not given) (tested in a mixture with another compound)	inactive	–
CNC(=O)[C@H]1O[C@@H](n2cnc3c(NCc4cc(Cl)ccc4OCc4cc(C)no4)ncnc32)[C@H](O)[C@@H]1N	inactive	–
O=C(O)Cc1ccccc1Nc1c(Cl)cccc1Cl	inactive	–
CCCCCCCCCCC	inactive	–
CN1CCCC1=O	inactive	–
CCCCCCCC=O	inactive	–
Cc1ccc2ncccc2c1	inactive	–
COc1cccc2c1C(=O)c1c(O)c3c(c(O)c1C2=O)C[C@@](O)(C(=O)CO)C[C@@H]3O[C@H]1C[C@H](N)[C@H](O)[C@H](C)O1	–	0.719 µM (active)
CC(=O)OC/C=C(\C)CCC=C(C)C	inactive	–
